Laboratory results reported in PubChem BioAssay AID602438 (Sanford-Burnham Center for Chemical Genomics, 2012).
Among all 360,000 compounds or so, about 3,100 (0.86%) were called active.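 How the source made its calls: active means inhibition or corrected inhibition above about 18%, plus a signal ratio from 0.5 to 1.5 (limit read from the data, passing the limit was not always enough); inactive means the rest.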 The list comes from a sample in which actives are over-represented; it also holds similar structures and randomly drawn compounds.

The molecules below were run against Neuropilin-1 (Homo sapiens) (UniProt O14786) (assay: modulators of CendR peptide binding to NRP-1, primary screen, biochemical, fluorescence polarization, uHTS (AID 602438)). Details: FAM-RPARPAR peptide binding to NRP-1, fluorescence polarization; at 25 µM; hits give high values.
Sequence of Neuropilin-1 (Homo sapiens) (O14786 whole entry, looked up): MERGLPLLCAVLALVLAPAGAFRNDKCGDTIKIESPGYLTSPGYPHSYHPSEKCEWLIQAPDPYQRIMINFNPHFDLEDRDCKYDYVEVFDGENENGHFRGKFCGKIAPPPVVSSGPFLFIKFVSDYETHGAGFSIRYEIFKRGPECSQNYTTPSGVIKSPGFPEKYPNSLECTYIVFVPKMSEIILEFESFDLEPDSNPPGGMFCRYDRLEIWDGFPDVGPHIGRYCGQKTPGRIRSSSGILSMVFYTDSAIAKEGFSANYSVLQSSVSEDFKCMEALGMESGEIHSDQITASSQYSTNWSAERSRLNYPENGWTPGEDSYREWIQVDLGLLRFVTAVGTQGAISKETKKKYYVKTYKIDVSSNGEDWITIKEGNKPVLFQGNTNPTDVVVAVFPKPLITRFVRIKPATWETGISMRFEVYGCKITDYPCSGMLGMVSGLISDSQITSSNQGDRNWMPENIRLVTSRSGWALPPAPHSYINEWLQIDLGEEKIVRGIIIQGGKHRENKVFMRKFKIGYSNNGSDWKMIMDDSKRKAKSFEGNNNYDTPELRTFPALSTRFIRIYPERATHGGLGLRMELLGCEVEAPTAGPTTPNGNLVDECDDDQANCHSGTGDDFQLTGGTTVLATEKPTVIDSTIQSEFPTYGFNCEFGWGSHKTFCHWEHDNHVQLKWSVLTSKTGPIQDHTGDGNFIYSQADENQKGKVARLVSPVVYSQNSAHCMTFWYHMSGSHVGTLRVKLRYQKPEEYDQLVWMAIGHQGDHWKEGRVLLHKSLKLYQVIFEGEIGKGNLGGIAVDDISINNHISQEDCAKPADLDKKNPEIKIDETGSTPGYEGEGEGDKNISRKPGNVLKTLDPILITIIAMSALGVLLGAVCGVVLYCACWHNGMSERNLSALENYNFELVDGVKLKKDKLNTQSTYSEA

inhibition, inactive:
O=C(NCC(O)c1ccc([N+](=O)[O-])cc1)C1CCCCC1 (stereo not drawn) 11.3%
OC(CNC1CCCC1)COc1ccc(F)cc1 (stereo not drawn) -0.8%
O=C(Nc1ccc(Cl)cc1)Nc1ccc(Oc2cccnc2)nc1 3.4%
Cc1cc(NC(=O)CSc2nc(=O)cc(N)n2-c2ccc(F)cc2)no1 8.7%
Cc1ccc(-c2noc(C3CCCN(C(=O)c4cccc(Cl)c4)C3)n2)o1 (stereo not drawn) 3.6%
CCOCCC(=O)Nc1ccc2c(c1)c(=O)n(C)n2-c1ccc2ccccc2c1 -1.8%
CC(C)OC(=O)c1cc(NC(=O)C2C3CCC(O3)C2C(=O)O)cc(C(=O)OC(C)C)c1 (stereo not drawn) -0.2%
O=C(O)C1CCCN1c1nc(Cl)ccc1[N+](=O)[O-] (stereo not drawn) -0.9%
O=C(Oc1ccc([N+](=O)[O-])cc1)c1ccc2ccccc2n1 6.3%
Cc1cc(C)cc(N(CC(=O)N2CC=C(c3ccccc3)CC2)S(=O)(=O)c2c(C)noc2C)c1 -1.1%
CC(=O)C1=CCC(c2ccccc2)N(S(=O)(=O)c2ccc(C)cc2)C1 (stereo not drawn) -3.9%
Cn1nnnc1NCc1ccc(Cl)c(Cl)c1 12.8%
CCCc1ccc(OCc2ccc(C(=O)N/N=C/c3cccc([N+](=O)[O-])c3)o2)c(OC)c1 -4.8%
CNc1nc(=O)n(C2CCCO2)cc1C (stereo not drawn) -12.3%
O=C(c1cccc(F)c1)N1CCN(c2ccc([N+](=O)[O-])c3cccnc23)CC1 -12.9%
COc1ccc(COC(=O)c2ccc(Cl)c(S(=O)(=O)N3CCOCC3)c2)cc1F -7.6%
CCN(CC(=O)N1CCCC1)S(=O)(=O)c1ccc(F)cc1 9.2%
COc1cccc(-c2cc3nc(NCc4ccccc4OC)n(C)c(=O)c3s2)c1 9.9%
COCC1CCN(C(=O)CCc2nnc(C3(c4ccc(Cl)cc4)CCC3)o2)C1 (stereo not drawn) 11.4%
O=C(c1ccc(F)cc1)n1c(=S)nc2ccccn21 -0.8%
CC1Cc2ccccc2N1CC(=O)Nc1ccc(S(N)(=O)=O)cc1 (stereo not drawn) 3.7%
CC(C)(C)NC(=O)C(c1ccncc1)N(C(=O)CNC(=O)c1ccco1)c1ccc2c(c1)OCO2 (stereo not drawn) 4%
Cc1ccc(-n2c(SCC(=O)NCc3ccc4c(c3)OCO4)nnc2-c2cccnc2)c(C)c1 8.7%
Cc1ccc(C)c(N(CC(=O)NCc2ccco2)C(=O)CCC(=O)Nc2ccccn2)c1 -4.5%
COc1ccccc1N1CCN(C(=O)c2cc(=O)c3cc(C)cc(C)c3o2)CC1 14.6%
CCOC(=O)C1(C)CCCN(C(=O)c2ccc(F)c(Cl)c2)C1 (stereo not drawn) 16.4%
CCOC(=O)N1CCN(CC(=O)n2c(C)c(C)c3ccccc32)CC1 4.2%
O=C(O)C(c1ccccc1)C1(O)CCCCC1 (stereo not drawn) -0.6%
Nc1cccc(OCCCCCOc2cccc(N)c2)c1 7%
CCC(=O)NNc1cc(=O)c2c(=O)n(C)c(=O)n(C)c2[nH]1 1.9%
C[C@@H]1ON(C)[C@H]2C[C@H]3c4cc(N5CCN(C)CC5)ccc4CCN3C(=O)[C@@H]12 4.7%
Cc1cc(/C=N/NC(=O)CC2(C)OCCO2)c(C)n1-c1ccc(Cl)c(Cl)c1 -7.8%
CC(C)CN(C(=O)c1cccc(S(=O)(=O)N2CCCCC2)c1)C1CCS(=O)(=O)C1 (stereo not drawn) -6.3%
Cc1ccc(S(=O)(=O)N2CCN(S(=O)(=O)N3CCOCC3)CC2)cc1 0%
O=C1CCC/C=C/C[C@@H](CC(=O)N(CCO)Cc2ccccc2)C(=O)NC[C@H](c2ccccc2)O1 4.9%
Cc1cccc(OCC(=O)NC2CC(C)(C)NC(C)(C)C2)c1 -1.1%
O=C1Nc2ccccc2-n2nnnc2C1N1CCN(c2cccc(C(F)(F)F)n2)CC1 (stereo not drawn) 3.4%
Cc1noc(C)c1CSCC(=O)Nc1ccc(Br)cc1Cl 12.2%
Cc1cc(C)nc(NC(=O)/C=C/c2ccc(Cl)cc2)n1 6.6%
Cc1ccc(S(=O)(=O)N(CC(=O)NCCSC2CCCCC2)c2ccccc2F)cc1 -1.5%
Cc1ccc(C)c(OCCC(=O)OCC(=O)NC(=O)NCc2ccccc2)c1 -19%
CC1=NN(C(=O)c2ccccc2Br)C(O)(c2cccnc2)C1 (stereo not drawn) -1.7%
CC(=O)N1CCC(C(=O)OCc2ccc(Cl)cc2)(c2ccccc2)CC1 -3%
COc1cc(/C=C/C(=O)OCC(=O)Nc2cccc(Oc3ccccc3)c2)ccc1O -3.6%
CCc1c(N=O)c(-c2ccccc2)n(O)[n+]1[O-] 5.4%
Cc1cc2oc(=O)cc(-c3ccccc3)c2c(C)c1-c1ccc(OC(F)(F)F)cc1 0.8%
CCC(NC(=O)c1cc(COc2ccc(F)c(F)c2)on1)c1ccncc1 (stereo not drawn) 1.4%

inhibition, active:
Cc1ccc(N(C(=O)CNC(=O)c2ccco2)C(C(=O)NC2CCCC2)c2ccncc2)cc1 (stereo not drawn) 18.5%
COc1ccc(-c2c(C#N)cnc(C)c2C)c(O)c1OC 37.9%
COC(=O)Cc1nc2c(N)nc(N)nc2[nH]c1=O 26.3%
CCC(C(=O)OC)n1cnc2scc(-c3ccc(C)cc3)c2c1=O (stereo not drawn) 91.3%
COc1ccc(S(=O)(=O)/N=C2\C=C(NS(=O)(=O)c3ccccc3)C(=O)c3ccccc32)cc1 41.6%
CC(C)Oc1ccc(CCC(=O)NNC(=S)NCc2ccccc2)cc1 37.4%
CC1CC(C)CN(c2ccc(S(=O)(=O)N3CCOCC3)cc2)C1 (stereo not drawn) 22.3%
Cc1nc2ccc(C(=O)O)cc2[nH]1 24.6%
COc1ccc2c(c1)C(NS(=O)(=O)OCC(Cl)(Cl)Cl)CCC2 (stereo not drawn) 20.7%
CC1CCC(NC(=O)CN(C)S(=O)(=O)c2ccc3c(c2)c(=O)n(C)c(=O)n3C)CC1 (stereo not drawn) 25.4%
Cc1ccc(-c2nc(C)sc2CC(=O)OCC(=O)Nc2c(F)cccc2F)cc1 24.9%
